ADAM10 inh = inhibits human ADAM10 | recombinant ADAM10, EDANS/DABCYL FRET peptide cleavage, 3 h | inhibition, % at 7 µM | actives 0.62% (n = 370,000);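 active means inhibition above a per-campaign cutoff equal to the mean of compounds falling between control-based bounds plus 3 SD, cut at about 20% in these data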;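 further: 0% = DMSO wells while the 100% control is not disclosed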
proKLK7 act = activates the human kallikrein-7 zymogen. AID 652039. purified proKLK7, EDANS-DABCYL substrate fluorescence; 100% is mature enzyme control, 0% vehicle. activation, % at 7 µM. P49862. actives 0.9% (n = 370,000);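 active means activation above the mean of all tested compounds plus 3 SD, computed per campaign excluding outliers beyond control limits, cut at about 13% in these data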
HGIII-sPLA2 inh = Blocks human group III sPLA2 activity | inhibition, % at 12.2 µM | actives 0.56% (n = 370,000) | QFRET BODIPY PC-A2 liposome hydrolysis, fluorescence | Q9NZ20;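 active means inhibition above mean plus 3 SD of compounds lying within the high and low control bounds, cut at about 19% in these data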;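 further: 0% = median of test compound wells and 100% = no enzyme DMSO wells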
Target sequence (Q9NZ20 whole entry, looked up): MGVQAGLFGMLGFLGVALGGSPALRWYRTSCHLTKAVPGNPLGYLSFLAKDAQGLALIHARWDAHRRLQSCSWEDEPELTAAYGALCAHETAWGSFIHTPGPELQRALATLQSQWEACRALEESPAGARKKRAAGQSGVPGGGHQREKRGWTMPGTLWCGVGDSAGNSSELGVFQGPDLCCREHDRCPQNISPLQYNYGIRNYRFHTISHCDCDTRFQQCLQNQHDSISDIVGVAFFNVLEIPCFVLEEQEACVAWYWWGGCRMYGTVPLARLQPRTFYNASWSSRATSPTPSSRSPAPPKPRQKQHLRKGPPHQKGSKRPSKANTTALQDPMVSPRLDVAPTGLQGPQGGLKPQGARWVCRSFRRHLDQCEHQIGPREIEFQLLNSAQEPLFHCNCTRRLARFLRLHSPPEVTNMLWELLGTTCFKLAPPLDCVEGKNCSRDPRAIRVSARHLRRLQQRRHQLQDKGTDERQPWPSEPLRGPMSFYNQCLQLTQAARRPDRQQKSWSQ
CendR NRP1 mod = modulators of CendR peptide binding to human neuropilin-1. O14786. FAM-RPARPAR peptide binding to NRP-1, fluorescence polarization. inhibition, % at 25 µM. actives 0.85% (n = 360,000). AID 602438;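 active means inhibition or corrected inhibition above about 18%, plus a signal ratio from 0.5 to 1.5, limit read from the data, passing the limit was not always enough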
ADAM17 inh = inhibits human ADAM17; P78536; recombinant ADAM17, EDANS/DABCYL FRET peptide cleavage; inhibition, % at 6.95 µM; actives 0.83% (n = 370,000);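 active means inhibition above the mean of compounds lying between control limits plus 3 SD, set per campaign, cut at about 8.5% in these data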;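 further: 0% = DMSO-only wells as the low control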
KLK7 act conf = proKLK7 activation, confirmation; actives 68% (n = 3,200); activation, % at 7 µM; shares compounds with proKLK7 act; purified proKLK7, EDANS-DABCYL substrate fluorescence; scaled: vehicle 0, mature enzyme 100; AID 686949;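 active means activation, as change over the incubation, above the mean of all tested compounds plus 3 SD, cut at about 13% in these data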
EDANS-DABCYL int = fluorescence interference counter-screen for KLK7 activators | shares compounds with proKLK7 act | EDANS-DABCYL substrate fluorescence interference, no enzyme, 4 h; solvent 0%, active enzyme control 100% | activation, % at 7 µM | actives 80% (n = 3,200);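 active means activation above the all-compound mean plus 3 SD, ignoring values outside control-based bounds, cut at about 4.8% in these data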;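 further: value is the 4 h activation minus the activation read at time zero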
EDANS interf = EDANS fluorescence interference in dose response, no enzyme; shares compounds with proKLK7 act; EDANS-DABCYL peptide fluorescence interference; EC50, µM; actives 20% (n = 250); AID 720493;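 active means compounds that raise the fluorescence signal in this interference counterscreen, with EC50 at or below 10 µM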;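 further: intact quenched peptide substrate alone read at 355 nm excitation and 520 nm emission; signal is fluorescence gain from T0 to T4 after four hours at room temperature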
Active calls of the source: *; i = inactive; x = not tested or not shown. Most compounds without a hit are left out; they make up all but 3.4% or so of the library.

SMILES | ADAM10 inh | proKLK7 act | HGIII-sPLA2 inh | CendR NRP1 mod | ADAM17 inh | KLK7 act conf | EDANS-DABCYL int | others
CCN(CC)c1ccc(C(=O)NNC(=O)CCl)cc1 | -7.8 | 0.3 | 0.6 | -9.3 | 0.7 | x | x
COc1cccc(CNC(=S)Nc2ccc3c(c2)c(=O)n(C)n3C)c1 | i | 25.4* | 4.6 | 5.1 | -477.8 | 11.2 | 13.1*
Cc1ccc(S(=O)(=O)Nc2ccc(C(=O)Nc3cc(C)on3)cc2)cc1 | -7.2 | 0.0 | -12.2 | -8.8 | -6.0 | x | x
CCCCc1cc(=O)oc2c(CN3CCCC3)c(O)ccc12 | i | 77.2* | 4.7 | -0.6 | i | 65.5* | 74.5*
O=C(COC(=O)c1ccc(F)c(S(=O)(=O)N2CCOCC2)c1)NC1CCCCC1 | -4.2 | -0.4 | -0.1 | -3.9 | -1.6 | x | x
O=c1cc(CN2CCN(S(=O)(=O)c3ccc4c(c3)OCCO4)CC2)c2ccc(O)cc2o1 | i | 43.2* | -24.2 | -13.8 | i | 62.2* | 67.3*
Cc1ccc(C2N(C)c3ccccc3-c3nc4ccccc4n32)o1 (stereo not given) | i | 10.4 | -11.6 | -2.3 | i | x | x
Cc1cc(N2CCN(C(=O)OC(C)(C)C)C[C@@H]2C)ccc1N1CCS(=O)(=O)CC1 | -1.5 | 0.2 | 1.7 | x | -2.2 | x | x
Cc1c(C)c2c(OCC(=O)N[C@@H](CC(C)C)C(=O)O)cc3c(c2oc1=O)CCC(C)(C)O3 | i | 45.4* | -4.7 | 9.6 | i | 41.0* | 27.4* | EDANS interf=>69.5
CC1(NC(=O)CCc2ccccc2)CCN(CCCc2ccccc2)C1=O (stereo not given) | 1.7 | 0.5 | -0.5 | 5.8 | -0.9 | x | x
O=C(CNCc1ccccc1[N+](=O)[O-])N1CCC2(CC1)OCCO2 | 0.4 | -0.7 | 3.7 | x | 0.4 | x | x
CCCCNC(=O)c1cc2c(=O)n3cccc(C)c3nc2n(CCN2CCOCC2)c1=N | i | 16.1* | 2.2 | 3.4 | i | 5.9 | 10.2*
CC(C)=CCC/C(C)=C/CNC(=O)C[C@H]1C[C@H](C(=O)N(C(C)C)C(C)C)[C@@]2(C)c3[nH]c4cc(-c5ccco5)ccc4c3CCN2C1=O | -359.8 | -3.7 | -9.6 | -11.4 | -113.7 | x | x
CN1CCN(c2ccc(-c3cccc4nccn34)cn2)CC1 | i | 49.9* | -3.2 | 1.0 | i | 21.7* | 18.9*
Cc1cc(=O)oc2cc(OC(=O)CCN3C(=O)c4ccccc4C3=O)ccc12 | i | 57.5* | -3.0 | 3.6 | i | 427.4* | 403.5*
CN1CCN(S(=O)(=O)c2cccc(C(=O)Nc3sc4c(c3-c3nc5ccccc5[nH]3)CCCC4)c2)CC1 | -4.2 | 49.9* | 1.3 | -17.5 | -5.9 | -4.2 | 12.1*
O=C(O)CCc1nn2c3ccccc3n(CCN3CCCCC3)c2nc1=O | -242.3 | 46.2* | -1.0 | -1.5 | -81.0 | 7.5 | 11.0*
COc1ccccc1CCC(=O)Nc1ccc2c(c1)c(=O)n(C)n2C | i | 26.7* | 12.0 | -14.4 | i | 16.0* | 17.1*
CC(C)[C@H](NC(=O)OCc1ccccc1)C(=O)OCc1cc(=O)oc2cc(O)ccc12 | -334.2 | 28.1* | -12.9 | 13.5 | -118.1 | 62.2* | 60.5*
CCN(CC)C(=O)[C@H]1C[C@H](CC(=O)NC/C=C(\C)CCC=C(C)C)C(=O)N2CCc3c([nH]c4cc(-c5ccco5)ccc34)[C@]12C | -212.7 | 19.0* | -11.1 | -10.8 | -81.3 | 4.0 | 12.4*
CCOC(=O)N1CCN(C(=O)C[C@H]2C[C@@]3(C(=O)OC)C(=C[C@H](C4CCCC4)O[C@@H]3C)N(CCc3ccc(OC)c(OC)c3)C2=O)CC1 | -1.9 | 0.0 | -7.5 | x | -2.5 | x | x
Cn1cccc1C(=O)N1CCN(S(=O)(=O)c2ccccc2F)CC1 | -2.9 | 0.1 | -3.8 | x | -3.4 | x | x
O=[N+]([O-])c1cccc(NCCCN2CCC(C(O)(c3ccccc3)c3ccccc3)CC2)c1 | -2.3 | 1.2 | -21.8 | x | -1.6 | x | x
CCc1cc(=O)oc2c(CNCc3c(F)cccc3Cl)c(O)ccc12 | i | 30.1* | 3.3 | -0.6 | i | 41.0* | 57.2*
CC(C)c1ccc2c(c1)CCC1C(C)(CN)CCCC21C (stereo not given) | -2.5 | 0.5 | 18.7 | 1.5 | -0.5 | x | x
SMILES | ADAM10 inh | proKLK7 act | HGIII-sPLA2 inh | CendR NRP1 mod | ADAM17 inh | KLK7 act conf | EDANS-DABCYL int | others
Cc1ccc2c(c1)N(CCCC(=O)N(C)Cc1ccccc1F)C(=O)CO2 | 3.6 | -1.0 | -1.9 | x | 1.2 | x | x
COc1nc(N=C(N)N)nc2ccc(C)cc12 | -323.0 | 17.3* | 0.8 | x | -89.0 | 5.6 | 9.5*
CN1c2ccccc2-c2nc3ccccc3n2C1c1cccs1 (stereo not given) | i | 40.2* | -6.7 | -12.8 | i | -12.1 | -10.8
COc1ccc(-c2cc3ccccc3c(=O)o2)cc1 | i | 21.0* | 0.8 | -6.2 | -478.9 | -28.5 | -29.5
COCCCN1C(=O)[C@H](CC(=O)N2CCN(C(=O)c3ccco3)CC2)[C@]2(C(=O)OC)CCCCC=C12 | 2.1 | -0.3 | 11.0 | x | 2.4 | x | x
Cc1cccc(-[n+]2c(C)cc(C)c3c(=O)[nH]c(=O)[nH]c32)c1 | i | 29.4* | 9.7 | -7.1 | i | 42.2* | 53.2*
COc1cc2cc(Oc3ccc4ccc(=O)oc4c3)c(=O)oc2cc1O[C@@H]1O[C@H](CO)[C@@H](O)[C@H](O)[C@H]1O | -224.7 | 25.4* | -5.9 | -48.7 | -60.9 | 36.0* | 48.8*
Cc1ccc(C(=O)Nc2ccc(NC(=O)c3ccc(C)o3)cc2)o1 | 0.3 | 29.3* | 2.1 | 0.1 | -1.6 | 30.9* | 18.3*
O=[N+]([O-])c1ccc(C[n+]2cccc3c4ccccc4ccc32)cc1 | -336.7 | -3.5 | 1.2 | -6.5 | -111.6 | x | x
CNc1cncc(-c2cc(OC)c(OC)c(OC)c2)n1 | i | 24.6* | 15.4 | -10.4 | i | 16.5* | 21.7*
COC(=O)C1CN(Cc2ccc(F)cc2)CCS(=O)(=O)N1Cc1ccc(F)cc1 (stereo not given) | 1.1 | 0.2 | -6.3 | x | -0.3 | x | x
COc1ccc(NC(=O)C2C(c3ccccc3)C2(Cl)Cl)cc1 (stereo not given) | 6.0 | 0.2 | -0.2 | 2.2 | 3.0 | x | x
CCC(=O)Nc1c(OC(=O)CC)ccc2c(C)cc(=O)oc12 | i | 273.1* | 1.9 | -1.6 | i | 256.2* | 253.6*
COC(=O)c1ccccc1SCC(=O)Nc1ccc(N2CCOCC2)cc1 | -13.7 | 0.6 | -3.9 | -8.2 | -4.2 | x | x

Assay outcomes as filed in PubChem.
